Source: PubChem BioAssay
An excerpt weighted towards active compounds, which were near 2.9% of everything screened.
MEKK2 mut-MEK5: signal of MEK5 binding to mutant human MEKK2 PB1 domain; percent response, % at 10 µM; 0.35% of 290,000 active; bead flow cytometry, Alexa488-MEK5 binding to MEKK2 mutant; in the data active = percent response above about 24%, passing the limit was not always enough
GRK2 aptamer HTS: human GRK2 inhibition via aptamer displacement; P25098; bead flow cytometry, FAM-aptamer displacement from GRK2; inhibition of aptamer binding, % at 10 µM; 0.59% of 330,000 active;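 active = inhibition of aptamer binding above 40%, roughly 3 SD of noise, on plates passing a quality check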;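 also: median bead fluorescence of bound FAM aptamer so fluorescent compounds give negative values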
MEKK3 PB1 HTS: MEKK3-MEK5 PB1 interaction, increase or decrease | binding response (% of control), % at 10 µM | bead-based flow cytometry, Alexa488-MEK5 binding to MEKK3; actives lie on both sides; 0 = blocked by unlabeled MEK5, 100 = vehicle | Q99759 | 1.4% of 290,000 active | AID 1529;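 active = binding response more than 3 SD above or below the average of its plate-row segment, actives on both sides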;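 also: Alexa488 bead fluorescence after subtracting the streptavidin-only scavenger bead signal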
Target sequence (Q99759 whole entry, looked up): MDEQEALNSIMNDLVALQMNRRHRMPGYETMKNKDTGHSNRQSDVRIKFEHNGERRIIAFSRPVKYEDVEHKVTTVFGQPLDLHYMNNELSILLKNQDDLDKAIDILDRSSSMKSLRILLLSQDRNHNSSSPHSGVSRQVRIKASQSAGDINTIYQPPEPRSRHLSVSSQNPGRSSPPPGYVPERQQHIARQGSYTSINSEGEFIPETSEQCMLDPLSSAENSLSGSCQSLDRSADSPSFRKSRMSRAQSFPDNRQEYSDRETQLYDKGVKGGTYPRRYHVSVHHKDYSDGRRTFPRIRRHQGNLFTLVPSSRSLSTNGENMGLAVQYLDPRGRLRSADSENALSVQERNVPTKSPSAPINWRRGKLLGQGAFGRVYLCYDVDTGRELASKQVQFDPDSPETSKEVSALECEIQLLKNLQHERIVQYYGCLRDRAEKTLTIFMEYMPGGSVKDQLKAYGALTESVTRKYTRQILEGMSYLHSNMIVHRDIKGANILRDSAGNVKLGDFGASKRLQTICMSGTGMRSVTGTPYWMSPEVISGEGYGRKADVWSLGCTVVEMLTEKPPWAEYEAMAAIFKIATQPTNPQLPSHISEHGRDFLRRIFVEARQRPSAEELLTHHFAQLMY
MEKK2wt PB1 HTS: raises or lowers MEK5 binding to wildtype human MEKK2 PB1 domain. Q9Y2U5. bead flow cytometry, Alexa488-MEK5 binding to MEKK2 WT; actives lie on both sides. binding response (% of control), % at 10 µM. 1.1% of 290,000 active. AID 1531; in the data active = binding response below about 67% or above about 130%
B2AR ag: activates human beta-2 adrenergic receptor causing internalization. 0.43% of 340,000 active. AID 504454. response, % (test concentration not listed). Am2.2-beta2AR cells, FAP receptor internalization, flow cytometry. P07550;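 active = response above a set limit, near 3 SD of response in nonfluorescent compounds, cut at about 42% in these data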
MEKK2wt confirm: raises or lowers MEK5 binding to wildtype human MEKK2, retest | shares compounds with MEKK3 PB1 HTS | bead flow cytometry, Alexa488-MEK5 binding to MEKK2 WT; actives lie on both sides | binding response (% of control), % at 10 µM | 2.4% of 5,900 active | AID 1892; in the data active = binding response below about 16% or above about 210%; inactive = in between
MEKK2mut confirm: signal of MEK5 binding to mutant human MEKK2, retest; shares compounds with MEKK3 PB1 HTS; bead flow cytometry, Alexa488-MEK5 binding to MEKK2 mutant; percent response, % at 10 µM; 2% of 5,900 active; AID 1893; in the data active = percent response mostly above about 71%, no sharp cut-off; inactive = mostly below about 38%;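 also: higher means compound restores mutant binding toward wildtype level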
MEKK3 confirm: confirmation of inhibitors of MEK5 binding to human MEKK3. shares compounds with MEKK3 PB1 HTS. binding response (% of control), % at 10 µM. bead flow cytometry, Alexa488-MEK5 binding to MEKK3; hits give low values. 1.8% of 5,900 active;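 active = binding response below 72% of control, or above a set upper limit, though filed actives all read lower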;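 also: 100% = DMSO only wells and 0% = binding blocked by excess unlabeled MEK5; lower values mean stronger disruption of MEK5 binding to MEKK3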
* marks the source's active call; other numbers are inactive results; / = no result given; [ ] = remark or other dose.

SMILES	MEKK2 mut-MEK5	GRK2 aptamer HTS	MEKK3 PB1 HTS	MEKK2wt PB1 HTS	B2AR ag	MEKK2wt confirm	MEKK2mut confirm	MEKK3 confirm
CC(=O)N1CCc2cc(C(=O)CN3CCC(C)CC3)ccc21	10	0	103	104	5	/	/	/
Cc1cc(C(=O)COc2cc(F)ccc2[N+](=O)[O-])c(C)n1CC1CCCO1 (configuration not stated)	/	0	/	/	14	/	/	/
O=[N+]([O-])c1cccc(N/N=C/c2cc([N+](=O)[O-])ccc2O)c1	5	0	139*	115	12	95	-2	96
Cc1ccc2[nH]c(=O)c(CN(Cc3cccnc3)Cc3nnnn3CCN3CCOCC3)cc2c1	-41	1	2.0*[inhibitor]	2.0*[inhibitor]	-6	101	1	101
O=C1c2ccccc2C(=O)N1CCCCSc1nc2ccccc2c(=O)n1CCCN1CCOCC1	6	0	143*	135	-12	107	-1	102
CC1CC(C)CN(CCOCCSc2ccccc2)C1 (configuration not stated)	12	1	95	111	9	/	/	/
Cc1ccc2c(CC(=O)NC3CCCc4ccccc43)coc2c1 (configuration not stated)	0	0	147*	109	1	107	8	102
COC(CNC(=O)CCc1c(C)nc2c(-c3ccc(F)cc3)c(C)nn2c1C)OC	1	0	101	99	-10	/	/	/
CCN(C[C@H]1N[C@@](CC)(C(=O)OC)[C@H]2C(=O)N(Cc3ccccc3)C(=O)[C@@H]12)C(=O)COc1ccccc1	/	0	/	/	-4	/	/	/
COc1ccc([C@H]2CC(=O)C=C(c3cc4ccccc4c4ccccc34)C2)cc1	/	0	/	/	-1	/	/	/
COc1cccc(C(=O)Nc2ccc(C(=O)NCC3CCCO3)cc2)c1 (configuration not stated)	/	0	/	/	3	/	/	/
N#CCC(=O)Nc1ccc(C(=O)OCC(=O)Nc2ccccc2-c2ccccc2)cc1	33	0	141*	121	1	103	2	102
O=C(NCCCN1CCCC1)c1ccc(Cn2c(=S)[nH]c3ccc(Br)cc3c2=O)cc1	25	0	105	144*	/	119	7	97
CCOc1cc2[nH]c(=S)n(Cc3ccc(C(=O)NCCN(CC)CC)cc3)c(=O)c2cc1OCC	29*	2	107	126	22	113	4	103
C[C@H](NS(=O)(=O)c1ccc(Cl)c(Cl)c1)C(=O)OCc1cc(=O)n2cc(Br)ccc2n1	1	6	131*	102	-13	98	4	104
O=C(CN1C(=O)/C(=C/c2cccc(Br)c2)SC1=S)N1CCCC1	1	1	153*	112	-21	100	0	97
Cc1cccc(C2c3[nH]c4ccccc4c3CCN2C(=O)c2cn(C)c3ccccc3c2=O)n1 (configuration not stated)	-14	1	87	46*[inhibitor]	2	97	-2	102
O=C(NC1CCCC1)C(c1ccc(F)cc1)N(C(=O)c1csnn1)C1CC1 (configuration not stated)	1	0	105	102	5	/	/	/
COc1ccc(C(C)=O)cc1CSc1nc2ccccc2c(=O)n1-c1cccc(C)c1	-1	1	156*	102	-19	98	0	105
Cc1cnc(C(=O)OCC(=O)NCc2ccc(Cl)cc2)cn1	/	2	/	/	-4	/	/	/
COc1ccc(Nc2c3c(nc4c(-c5ccccc5)c(C)nn24)CCC3)cc1	0	4	128*	116	-3	98	0	106
O=C(CSc1ccccc1F)NCCCN1CCCC1=O	/	2	/	/	2	/	/	/
COc1ccc(CNC(=O)C2CCCN(S(=O)(=O)c3ccc4c(c3)C(C)(C)C(=O)N4C)C2)cc1 (configuration not stated)	-22	0	2.0*[inhibitor]	0.0*[inhibitor]	1	101	5	97
C/C=C\C(=O)Nc1cccc(C2=NOC3(C2)C[C@@H](C(N)=O)N(C(=O)C2(C)CC2)C3)c1 (some centres not stated)	-4	1	92	95	-1	/	/	/
O=C(NN=C1CCCCCC1)c1cccs1	-2	25	102	98	2	/	/	/
SMILES	MEKK2 mut-MEK5	GRK2 aptamer HTS	MEKK3 PB1 HTS	MEKK2wt PB1 HTS	B2AR ag	MEKK2wt confirm	MEKK2mut confirm	MEKK3 confirm
CCN(CC)CCCNC(=O)c1cn(CCOC)c(=O)c2c1c1ccccc1n2C	-16	1	34*[inhibitor]	52	2	105	1	105
Cn1c(SCC(=O)N2CCCC2)nc2ccccc2c1=O	-4	0	87	85	3	/	/	/
O=[N+]([O-])c1ccc(O)c(C=Nc2cccc3ccccc23)c1	7	1	106	107	4	/	/	/
CCC(OC(=O)CN1C(=O)C(=O)c2ccccc21)C(=O)Nc1ccccc1OC (configuration not stated)	1	/	107	101	1	/	/	/
CC1(NC(=O)CSc2nnc(-c3c[nH]c4ccccc34)n2C2CC2)CCS(=O)(=O)C1 (configuration not stated)	/	1	/	/	0	/	/	/
CCOc1ccccc1-n1c(SCC(=O)N2CCCc3ccccc32)nnc1-c1cccnc1	-1	0	132*	104	0	112	4	105
CCN1CCN(Cc2ccc(NC(=O)c3cc(NC(=O)c4cnn(-c5ccccc5)c4N)cc(OC)c3)cc2C(F)(F)F)CC1	53*	0	107	151*	14	214*	48	100
Cc1nc2ccccn2c1C(=O)N=Nc1c(O)[nH]c2ccccc12	2	3	139*	106	-15	102	1	103
Cc1ccc(N(C(=O)c2cc3ccccc3oc2=O)C2C=CS(=O)(=O)C2)cc1 (configuration not stated)	10	0	103	106	5	/	/	/
COC(=O)c1[nH]c2cccc(OC)c2c1NC(=O)CCN1CCSCC1	4	3	105	102	2	/	/	/
COc1ccc(-c2coc3c(CN4CCCCC4)c(O)c(CN4CCCCC4)c(O)c3c2=O)cc1	18	100*	107	144*	/	150	31	105
